Article PMC5540273 (PLoS ONE, 2017)

The compounds below were run on TSSK3. Conditions: concentration: 1 μM, replicates: in singlicate; n = 1.
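Further: KINOMEscan kinase panel screen.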

SMILES	%Inh
CCn1c(-c2nonc2N)nc2c(-c3ccccc3)ncc(OCCCN)c21.O=C(O)C(F)(F)F.O=C(O)C(F)(F)F [GSK260205]	24%
Cc1ccc(-c2ccc3occ(-c4ccc(S(C)=O)cc4)c3c2)nn1 (stereo not shown)	0%
Cn1cc(-c2ccc3c(c2)CCN3C(=O)Cc2cc(F)cc(F)c2F)c2c(N)ncnc21 [GSK2634140]	8%
COc1ccc(C)c(Nc2ccnc(Nc3ccc(-c4cnc[nH]4)cc3)n2)c1.Cl [GW784041]	0%
c1ccc(Oc2ccc(Nc3ccnc4cc(-c5ccc(CN6CCCCC6)o5)ccc34)cc2)nc1 [GW567143]	19%
CN(c1ccc(F)c(NC(=O)c2cccc(OC(C)(C)C#N)c2Cl)c1)c1ccc2nc(NC(=O)C3CC3)sc2n1	2%
COc1cc(Nc2nccc(N3CCC(NS(=O)(=O)c4ccc(NC(C)=O)cc4)CC3)n2)cc(OC)c1OC [GSK1379825]	25%
Cc1ccc(C)c(NC(=O)Nc2ccc(C)c(-c3ccc(C(=O)Nc4ccncc4)cc3)c2)c1 [GSK1398473]	2%
CCNc1nccc(-c2c(-c3ccc(F)cc3)ncn2C2CCN(C)CC2)n1	0%
Cc1ccc(NC(=O)c2cccc(N3CCCCC3)c2)cc1-c1ccc(C(=O)NCC2CC2)cc1 [GSK1917008]	10%
Cl.Cl.NCC(NC(=O)c1cc(-c2cccnc2)c(-c2ccnc3[nH]ccc23)s1)c1ccccc1 (stereo not shown) [GSK1323434]	19%
COc1cccc(-c2nc(-c3ccccc3)[nH]c2-c2ccncc2)c1 [SB-610250]	4%
Cn1cc(-c2cnc(N)c3c(-c4ccc5c(c4)CCN5C(=O)Cc4ccccc4)csc23)cn1 [GSK2593074]	0%
CN(C)CCNS(=O)(=O)c1ccc(-c2ccnc3[nH]ccc23)cc1 [GSK977620]	15%
O=C(Nc1n[nH]c2nc(-c3cccc(O)c3)ccc12)C1CC1 [SB-711805]	0%
Nc1cccc(-c2ccc3c(N)n[nH]c3c2)c1 [GSK2193613]	8%
Cl.O=C(Nc1ccc(Oc2ccc3[nH]c(NC(=O)c4ccco4)nc3c2)cc1)Nc1cc(C(F)(F)F)ccc1F [GW683134]	6%
COc1cccc2c(-c3ccncc3)c(-c3ccc(F)cc3)nn12 [GW468513]	21%
COc1cc(Nc2ccnc3cc(-c4ccncc4)ccc23)cc(OC)c1OC.Cl [GW494610]	22%

SMILES	%Inh
O=C(O)C(F)(F)F.O=c1[nH]ccc2nc(N[C@@H]3CCNC3)nc(Nc3ccc4c(c3)S(=O)(=O)CC4)c12 [GSK2181306]	96.5%
Cl.N#CCc1ccc(Nc2nccc(Nc3ccc(Oc4ccccc4)cc3)n2)cc1 [GW639905]	10%
Cc1ccc(O)cc1Nc1ccnc2cc(-c3ccc(CN4CCCCC4)o3)ccc12 [GW557777]	0%
Cl.Cl.NC(CNC(=O)c1cc(Br)c(-c2ccnc3[nH]ccc23)s1)c1ccccc1 (stereo not shown) [GSK1322949]	34%
CN(c1ccc2c(c1)nc(NCc1ccccc1)n2C)c1ccnc(Nc2ccc(CS(C)(=O)=O)cc2)n1.Cl [GW811603]	37%
Cc1ccc(O)cc1Nc1ccnc2ccc(C(C)(C)C)cc12 [GW856805]	0%
COC(=O)Nc1nc2ccc(Oc3ccc(NC(=O)Nc4cc(C(F)(F)F)ccc4F)cc3)cc2[nH]1.Cl [GW654607]	6%
Cn1cc(-c2ccc3c(c2)CCN3C(=O)Cc2cc(F)cc(C(F)(F)F)c2)c2c(N)ncnc21 [GSK2635225]	15%
COc1cccc(CC(=O)N2CCc3cc(-c4cn(C)c5ncnc(N)c45)ccc32)c1 [GSK2608899]	30%
N#Cc1cnc2cc(-c3cnc(CNCCN4CCOCC4)s3)ccc2c1Nc1ccc(Oc2ccccc2)cc1 [GW664114]	8%
O=C(Nc1n[nH]c2cc(-c3cccs3)ccc12)C1CC1 [SB-731284]	7%
CN(C)CCOc1ccc(-c2cc(-c3ccc(Cl)c(O)c3)c(-c3ccncc3)[nH]2)cc1.Cl.Cl [SB-684387]	15%
Cc1cccc(Nc2nc(NCCN)ncc2C(N)=O)c1 [GSK1292139]	55%
COC(=O)Nc1nc2cc(Oc3ccc(NC(=O)Nc4cccc(SC)c4)cc3)ccc2[nH]1.Cl [GW697999]	11%
Nc1ncnc2scc(-c3ccc(NC(=O)Cc4cc(F)ccc4F)cc3)c12.O=C(O)C(F)(F)F [SB-731254-M]	0%
CC(C)c1nc(-c2ccc(F)c(NS(=O)(=O)c3c(F)cccc3F)c2)c(-c2ccnc(Nc3ccc(N4CCOCC4)nc3)n2)s1 [GSK1804250]	24%
NCCC(NC(=O)c1cc(Br)c(-c2ccnc3[nH]ccc23)s1)c1ccccc1.O=C(O)C(F)(F)F.O=C(O)C(F)(F)F (stereo not shown) [GSK1307810]	20%
COc1ccc(NC(=O)c2ccoc2)cc1-c1ccc(C(=O)NCC2CC2)cc1 [GW810437]	32%
